In PubChem BioAssay (Tox21):
Records with an inconclusive call do not appear. A call without a number means that no potency is given here. Active and inactive are the calls of the source. The call rests on the fitted dose curve.

Assay: qHTS assay for small molecules that induce genotoxicity in human embryonic kidney cells expressing luciferase-tagged ATAD5 - cell viability (AID 651634); further: nearly all actives have a fitted effect of over 25% in size
Settings: HEK293T ATAD5-luc cells viability, CellTiter-Fluor, 15.5 h; series mostly up to 83.3 µM
Excerpt: National Center for Advancing Translational Sciences [NCATS]
NIH Chemical Genomics Center [NCGC]
U.S. Environmental Protection Agency [EPA]
National Institutes of Environmental Health Sciences [NIEHS]
National Toxicology Program [NTP]
U.S. Food and Drug Administration [FDA]
Enhanced Level of Genome Instability Gene 1 (ELG1; human ATAD5) protein levels increase in response to various types of DNA damage. Using a luciferase reporter-gene tagged with ElG1, a cell-based assay [developed by Kyungjae Myung, NHGRI, NIH] was used to measure the induction of ATAD5 in human embryonic kidney cells (HEK293T). So, increase in luciferase activity can be used to identify the compounds that cause genetic stress. In addition to genotoxicity, these cells were also used to test for cytotoxicity by measuring the protease activity within live cells.
Tox21 Assay Protocol Summary:
For cytotoxicity screening, 2,000 cells in 5 uL/well were dispensed into white, solid-bottom 1536-well plates using a Multidrop Combi (Thermo Scientific) dispenser. Following transfer of 23 nL compound or DMSO vehicle by a pin tool, the plates were incubated 15.5 hr at 37C and 5% CO2. 1 ul CellTiter-Fluor reagent (Promega, Madison, WI) was then added to each plate and following 30 min incubation at 37C, fluorescence intensity was quantified on a ViewLux CCD-based plate reader.
Potency means the concentration at half of the fitted maximal effect.

Structure (SMILES)	Potency
C[Si](C)O[Si](C)(C)O[Si](C)(C)O[Si](C)C	inactive
Cc1cc(C)c(S(=O)(=O)O)cc1N=Nc1cc(S(=O)(=O)O)c2ccccc2c1O	48.6 µM (active)
CCOc1ccc(NC(=O)CC(C)=O)cc1	inactive
N#Cc1cc2ccccc2c2ccccc12	inactive
N=C(N=C(N)N)N1CCOCC1	inactive
O=S(=O)(O)c1ccc(O)c2ncccc12	inactive
c1ccc(-c2nc[nH]c2-c2ccccc2)cc1	inactive
CC(O)C1CCCCC1 (stereo not given)	inactive
O=C(O)C1CCC(C(=O)O)CC1 (stereo not given)	inactive
CCCC(=O)OCC	inactive
ClC(Cl)(Cl)c1ccc(C(Cl)(Cl)Cl)cc1	inactive
CCCCc1cc2ccccc2c(OCCN(C)C)n1	inactive
CNCC[C@@H](Oc1ccccc1C)c1ccccc1	inactive
Cc1ccc(C(=O)C(C)CN2CCCCC2)cc1 (stereo not given)	inactive
CCCC[C@H]1CN(CC2CCOCC2)C(=O)OC12CCN(C1(C)CCN(C(=O)c3c(C)ncnc3C)CC1)CC2	inactive
CCN(CC)CCOC(=O)C1(c2ccccc2)CCCC1	inactive
Cn1sccc1=O	inactive
O=[N+]([O-])c1cccc(Cl)c1Cl	inactive
CC(C)c1ccc2c(C(C)C)cc(C(C)C)c(S(=O)(=O)O)c2c1	inactive
CC1=CCC(C(C)C)C=C1 (stereo not given)	inactive

Structure (SMILES)	Potency
Cc1cc(CC(=O)O)c(C)n1-c1ccc(Cl)cc1	inactive
CCCCC(CC)COCCCN (stereo not given)	inactive
C=C(C)C(=O)OC(C)C	inactive
CCC(C)N(C)C(=O)c1cc2ccccc2c(-c2ccccc2Cl)n1 (stereo not given)	inactive
CC(C)(C)c1cc(CCC(=O)OCC(COC(=O)CCc2cc(C(C)(C)C)c(O)c(C(C)(C)C)c2)(COC(=O)CCc2cc(C(C)(C)C)c(O)c(C(C)(C)C)c2)COC(=O)CCc2cc(C(C)(C)C)c(O)c(C(C)(C)C)c2)cc(C(C)(C)C)c1O	inactive
Cc1nc2ccccc2n1Cc1ccc(Cl)cc1	inactive
CCCCOc1cc(C(=O)OCCN(CC)CC)ccc1N	inactive
O=C(O)c1cccc(N(Cc2cccnc2)c2ccc(OC(F)F)c(OC(F)F)c2)c1	inactive
CCCCCCCCCCCCCCCBr	inactive
Cc1ccccn1	inactive
Cc1cc(O)ccc1N	inactive
CC/C(=C\C(=N/O)C(N)=O)C(C)[N+](=O)[O-] (stereo not given)	inactive
CC(=O)O[C@H]1C[C@@H]2CC[C@@H]3[C@H](CC[C@@]4(C)[C@H]3C[C@H]([N+]3(C)CCCCC3)[C@@H]4OC(C)=O)[C@@]2(C)C[C@@H]1N1CCCCC1	inactive
O=C(O)COC(=O)Cc1ccccc1Nc1c(Cl)cccc1Cl	inactive
CCN1CCC[C@H]1CNC(=O)c1c(OC)ccc(Br)c1OC	inactive
CCCCCCCCN(C)C	inactive
Cn1c(NCCN(CCO)CCCc2ccc([N+](=O)[O-])cc2)cc(=O)n(C)c1=O	inactive
CCCCCCCCCC(=O)OCC	inactive
C=C(C)C(=O)OCCOc1ccccc1	inactive
CCCCCCCCC(CO)CCCCCC (stereo not given)	inactive
